# Test results taken from PubChem BioAssay (NCATS).
# Inconclusive results are not listed. Entries that show only a call come without a potency. Active and inactive are the calls of the source. Unless noted, calls come from the whole dose curve; as a rule, active = well fitted curve in the direction sought with a large enough effect; inconclusive = small, poorly fitted or top-dose-only effect, or another doubt; inactive = no such curve, though single readings can be large; an effect the other way counts as inactive or inconclusive.
# Experiments:
# [1] = P-glycoprotein substrates identified in KB-8-5-11 adenocarcinoma cell line, qHTS therapeutic library screen (AID 1346987); note: series mostly up to about 44 µM; nearly all actives have a fitted effect of over 65% in size
# How it was run: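 In this qHTS, P-gp-rich KB-8-5-11 cells received library compounds across a concentration range. Viability was quantified by luminescence after 72 h at 37 degree C.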
# [2] = qHTS for Inhibitors of Plasmodium falciparum (DD2) proliferation (AID 504314); note: potency is the fitted concentration of half-maximal effect
# How it was run: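 SYBR Green growth assay: 72 h compound exposure of infected red cells (2.5% hematocrit, 0.3% parasitemia), then lysis and overnight dye staining, fluorescence 485/535 nm. Values scaled between DMSO and 0.29 uM artemisinin controls.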
# [3] = qHTS for Inhibitors of Plasmodium falciparum (GB4) proliferation (AID 504315); note: nearly all actives have a fitted effect of over 50% in size; note: potency is the fitted concentration of half-maximal effect
# How it was run: (§1)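 Parasite growth measured as SYBR Green DNA fluorescence (ex 485, em 535 nm) after overnight lysis following 72 h culture at 37 °C, 0.3% parasitemia, 2.5% hematocrit. Values normalized against DMSO and 0.29 uM artemisinin controls, with plate-stack correction.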
# [4] = biological target: Atrial natriuretic peptide receptor 1 (Homo sapiens) (UniProt P16066); test: Natriuretic polypeptide receptor (hNpr1) antagonism - Pilot CMLD screen (AID 1347052; calls by dose curve;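 note: HEK293 cells with hNpr1 stimulated by hNppA peptide at 0.1 nM; cGMP level read as GloSensor luciferase luminescence after agonist stimulation; series mostly up to about 9.2 µM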)
# [5] = qHTS for Inhibitors of Plasmodium falciparum (7G8) proliferation (AID 504316); note: nearly all actives have a fitted effect of over 65% in size; note: potency is the fitted concentration of half-maximal effect
# How it was run: as §1
# [6] = qHTS for Inhibitors of Plasmodium falciparum (HB3) proliferation (AID 504318); note: nearly all actives have a fitted effect of over 60% in size
# How it was run: as §1
# Chain of Atrial natriuretic peptide receptor 1 (Homo sapiens) (P16066 whole entry, looked up): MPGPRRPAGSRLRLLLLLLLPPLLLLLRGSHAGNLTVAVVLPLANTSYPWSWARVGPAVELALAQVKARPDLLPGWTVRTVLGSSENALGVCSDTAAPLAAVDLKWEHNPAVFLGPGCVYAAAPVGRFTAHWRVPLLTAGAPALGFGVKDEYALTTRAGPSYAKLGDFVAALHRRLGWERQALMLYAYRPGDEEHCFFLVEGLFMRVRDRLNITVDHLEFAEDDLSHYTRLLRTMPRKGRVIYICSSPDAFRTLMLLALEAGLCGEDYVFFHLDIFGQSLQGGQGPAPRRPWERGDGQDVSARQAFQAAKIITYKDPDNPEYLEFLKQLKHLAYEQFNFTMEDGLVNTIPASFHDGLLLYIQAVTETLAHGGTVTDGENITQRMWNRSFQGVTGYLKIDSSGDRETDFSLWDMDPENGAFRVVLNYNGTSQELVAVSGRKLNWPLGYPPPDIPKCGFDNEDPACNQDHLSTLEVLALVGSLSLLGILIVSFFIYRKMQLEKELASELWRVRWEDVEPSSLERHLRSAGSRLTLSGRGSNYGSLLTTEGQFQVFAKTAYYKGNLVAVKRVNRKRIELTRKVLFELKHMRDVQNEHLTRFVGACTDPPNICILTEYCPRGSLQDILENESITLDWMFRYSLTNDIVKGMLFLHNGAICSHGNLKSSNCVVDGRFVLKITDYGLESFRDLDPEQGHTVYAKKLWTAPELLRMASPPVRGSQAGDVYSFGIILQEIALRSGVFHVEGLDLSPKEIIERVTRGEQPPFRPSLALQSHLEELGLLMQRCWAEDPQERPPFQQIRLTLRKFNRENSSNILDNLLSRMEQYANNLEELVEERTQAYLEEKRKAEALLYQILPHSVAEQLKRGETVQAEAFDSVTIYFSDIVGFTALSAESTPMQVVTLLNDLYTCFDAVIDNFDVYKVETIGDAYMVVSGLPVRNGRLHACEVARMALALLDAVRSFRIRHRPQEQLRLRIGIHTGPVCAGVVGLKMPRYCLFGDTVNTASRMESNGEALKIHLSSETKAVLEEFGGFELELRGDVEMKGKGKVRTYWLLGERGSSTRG
smiles,measurement,setting,value
CCCCN(CCCC)C(=S)[S-].CCCCN(CCCC)C(=S)[S-].[Zn+2],Potency,[1],inactive
COCOc1cc(OC)ccc1C(=O)C=Cc1ccc([N+](=O)[O-])cc1,Potency,[2],1.5 µM (active)
same,Potency,[3],1.69 µM (active)
same,Potency,[4],inactive
C=CCOC(=O)C(C(C)=O)[C@@H](NC(=O)OC)c1ccc2ccccc2c1 (stereo partly drawn),Potency,[2],inactive
same,Potency,[3],inactive
same,Potency,[5],inactive
same,Potency,[4],inactive
COc1ccc([C@@H](NC(=O)C(F)(F)F)C2CCCC=C2c2ccccc2)cc1OC (stereo partly drawn),Potency,[4],inactive
COc1ccc2c(c1)O[C@@H](c1ccc3c(c1)OCO3)[C@H](OC(=O)Nc1ccc(C)c(Br)c1)C2=O,Potency,[2],inactive
same,Potency,[3],inactive
same,Potency,[4],inactive
C#CCCCON=C1C[C@@H](O)[C@H](O)[C@H]2[C@@H]3C(=O)N(Cc4ccccc4)C(=O)[C@@H]3CC[C@H]12,Potency,[2],inactive
same,Potency,[3],inactive
same,Potency,[4],inactive
CCOC(=O)CCN1C(=O)[C@@H]2[C@H]3[C@H](O)[C@H](O)CC(=NNC(=O)OCc4ccccc4)[C@@H]3CC[C@H]2C1=O,Potency,[2],inactive
same,Potency,[3],inactive
same,Potency,[4],inactive
Cc1ccc(C(=O)OC[C@H]2O[C@H](Cl)C[C@H]2OC(=O)c2ccc(C)cc2)cc1,Potency,[2],1.69 µM (active)
same,Potency,[4],inactive
CCc1cc2c(nc1CC)CCN(CCC(C)=NOC[C@@H](C)[C@H](OCc1ccccc1)C(C)C)C2,Potency,[4],inactive
CC(CCN1CCCc2nc(C)c(C)cc21)=NOC[C@@H](C)[C@H](OCc1ccccc1)C(C)C,Potency,[2],inactive
same,Potency,[3],inactive
same,Potency,[4],inactive
COC(=O)CCCC1=CC2=C(c3ccccc3)C(=O)C(C)(OC(=O)C3CCCC3)C(=O)C2=CN1CCCCO (stereo not drawn),Potency,[2],inactive
same,Potency,[3],inactive
same,Potency,[5],inactive
same,Potency,[4],inactive
CC1=CC[C@@H](COc2ccccc2)O[C@@]2(C1)C(=O)N(Cc1ccccc1C(F)(F)F)c1ccccc12,Potency,[2],inactive
same,Potency,[4],inactive
CCN1C(=NCc2ccco2)N[C@@H](c2ccccc2)[C@H](C(=O)OC)[C@H]1C,Potency,[2],inactive
same,Potency,[3],inactive
same,Potency,[5],inactive
same,Potency,[4],inactive
CC(CCN1CCCc2nc(C)c(C)cc21)=NO[C@@H](C)CN1CCCCc2nc(C)c(C)cc21,Potency,[4],inactive
CCN1C(=NCCc2cccs2)N[C@@H](CCc2ccccc2)[C@H](C(=O)NCCc2cccs2)[C@H]1C,Potency,[4],inactive
COC(=O)CCCC1=CC2=CC(=O)C(C)(OC(=O)c3cccs3)C(=O)C2=CN1Cc1ccco1 (stereo not drawn),Potency,[2],inactive
same,Potency,[3],inactive
same,Potency,[5],inactive
same,Potency,[6],inactive
same,Potency,[4],inactive
CCCC[C@]12Cc3ccccc3[C@H](O1)c1c(cc(-c3ccccc3)oc1=O)O2,Potency,[2],1.69 µM (active)
same,Potency,[3],1.69 µM (active)
same,Potency,[5],1.9 µM (active)
same,Potency,[4],inactive
CC(C)=CCCC(C)=CCON=C1C[C@@H](O)[C@@H](O)[C@@H]2[C@H]3C(=O)N(Cc4ccc5c(c4)OCO5)C(=O)[C@@H]3CC[C@H]12,Potency,[2],inactive
same,Potency,[3],inactive
same,Potency,[4],inactive
